# IL-1B inflam inh – inhibitors of inflammasome signaling (IL-1 beta secretion); THP-1 LPS/ATP IL-1B secretion, AlphaLISA, 16 h; stronger effect = lower value; activity change, % at 57.5 µM; 360,000 tested, 4.7% active; AID 743279; in the data active = activity change below about -50%; inconclusive = mostly about -30% to -49%
#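 THP-1 cells pretreated 1 hr with compounds (up to 57.5 uM final), then stimulated with LPS (250 ng/mL final) plus ATP (1.25 mM final); secreted IL-1B measured by AlphaLISA after 16 hr, decreased signal indicating inhibition.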
# TDP1 cell CPT – growth inhibition of DT40 Tdp1-/-;hTDP1 cells with camptothecin (screen for TDP1 inhibitors); chicken DT40 Tdp1-/-;hTDP1 cells + 20 nM CPT, ATP luminescence, 48 h; Potency, µM (titrated, usually from 46.2 µM), for inactives: top-dose activity change, negative = growth inhibition, hits mostly inhibitors; 420,000 tested, 12% active; AID 686979; also: potency is read from the fitted curve at half-maximal effect; nearly all actives have a fitted effect of over 55% in size
#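 Chicken DT40 Tdp1-/- cells stably complemented with human TDP1 were seeded at 400 cells/well in medium containing 20 nM camptothecin, exposed to pin-transferred compounds, and grown at 37 °C for at least 48 hr. Viability was read as ATP luminescence.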
# HT1080 IDH1KD tx – HT-1080 IDH1 knockdown cell toxicity (counter line); 360,000 tested, 2% active; HT-1080 IDH1 knockdown viability, ATP luminescence, 48 h; Potency, µM (top dose mostly 46.1 µM), for the others: at the highest dose activity, negative = toxicity, most hits filed as cytotoxic;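 also: potency is read from the fitted curve at half-maximal effect; 0% = DMSO wells and -100% = cell-free medium wells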
#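 HT-1080-IDH1KD cells (IDH1 knocked down), 750/well in RPMI with 5% FBS, treated with compound 48 h at 37 degrees C. Viability by CellTiter-Glo luminescence, normalised to DMSO and no-cell wells; concentration-response curves classed.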
# HT1080-NT tox – kills 2HG-producing HT-1080-NT fibrosarcoma cells. HT-1080-NT fibrosarcoma viability, CellTiter-Glo ATP luminescence, 48 h. Potency, µM (titrated, usually from 46.1 µM), for inactives: top-dose activity, negative = less viability, most hits filed as cytotoxic. 360,000 tested, 1.6% active;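 also: NT is the 2HG producing partner of a matched IDH1 knockdown line; potency is read from the fitted curve at half-maximal effect; 0% = DMSO-treated cells and -100% = media-only wells without cells; nearly all actives have a fitted effect of over 55% in size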
#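 Luminescent CellTiter-Glo readout after 48 hours of compound exposure at 37 degrees C defined viability of HT-1080-NT cells. Activity was normalized to DMSO wells and cell-free media wells; concentration-response curves were fitted and assigned curve classes.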
# DT40 TDP1 no CPT – qHTS for Inhibitors of human tyrosyl-DNA phosphodiesterase 1 (TDP1): qHTS in cells in absence of CPT; 420,000 tested, 15% active; Potency, µM (doses to about 46.2 µM), without a hit: at the highest dose activity change, negative = growth inhibition, most hits filed as inhibitors; DT40 Tdp1-/- hTDP1 cells, no CPT, ATP luminescence, 48 h; AID 686978, 2013; also: potency is read from the fitted curve at half-maximal effect; nearly all actives have a fitted effect of over 55% in size
#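 Growth of hTDP1-complemented DT40 Tdp1-knockout cells is measured by ATP luminescence after at least 48 hr compound exposure at 37 °C, with DMSO substituting for the 20 nM CPT used in the parallel screen.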
# ALOX12 inh – inhibitors of human 12S-lipoxygenase ALOX12. purified 12hLO, xylenol orange hydroperoxide absorbance. Potency, µM (highest dose often 108 µM), for inactives: top-dose activity change, negative = inhibition, usual class: inhibitors. 580,000 tested, 1.1% active; also: potency is read from the fitted curve at half-maximal effect
# Target sequence (P18054 whole entry, looked up): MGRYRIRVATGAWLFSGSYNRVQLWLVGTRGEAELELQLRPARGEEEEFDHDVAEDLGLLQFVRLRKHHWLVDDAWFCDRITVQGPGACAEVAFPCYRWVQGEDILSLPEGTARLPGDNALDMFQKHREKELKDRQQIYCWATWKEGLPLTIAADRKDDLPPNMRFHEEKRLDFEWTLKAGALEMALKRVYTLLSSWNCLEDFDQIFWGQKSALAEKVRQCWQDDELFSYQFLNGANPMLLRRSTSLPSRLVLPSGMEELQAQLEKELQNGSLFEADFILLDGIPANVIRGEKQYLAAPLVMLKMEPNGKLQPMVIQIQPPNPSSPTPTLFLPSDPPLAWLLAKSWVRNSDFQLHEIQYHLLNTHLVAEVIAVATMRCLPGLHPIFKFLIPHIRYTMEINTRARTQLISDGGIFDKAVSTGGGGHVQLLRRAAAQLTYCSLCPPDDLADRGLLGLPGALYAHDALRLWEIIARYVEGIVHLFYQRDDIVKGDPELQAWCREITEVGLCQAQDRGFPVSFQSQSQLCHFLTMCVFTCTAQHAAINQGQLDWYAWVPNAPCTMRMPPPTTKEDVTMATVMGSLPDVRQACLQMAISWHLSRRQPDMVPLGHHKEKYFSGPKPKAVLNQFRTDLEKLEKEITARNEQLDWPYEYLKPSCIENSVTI
#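 Hydroperoxide product was detected by ferrous iron/xylenol orange as the 573 to 405 nm absorbance ratio. Arachidonic acid at 40 uM (final) was turned over for 30 min at room temperature by 150 nM human 12hLO, pH 7.0 Hepes buffer, after 15 min compound preincubation.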
# Starred values were filed as active, the others as inactive; ? = inconclusive; . = not tested or not shown; [ ] = another dose, or the depositor's remark. The full list was thinned out, with hits kept by preference. Unless noted, calls follow the shape of the dose curve; as a rule, active = well fitted curve in the direction sought with a large enough effect; inconclusive = small, poorly fitted or top-dose-only effect, or another doubt; inactive = no such curve, though single readings can be large; an effect the other way counts as inactive or inconclusive. Unless noted, % is scaled to controls: 0 for no effect and ±100 for the full control effect.
SMILES,IL-1B inflam inh,TDP1 cell CPT,HT1080 IDH1KD tx,HT1080-NT tox,DT40 TDP1 no CPT,ALOX12 inh
O=C(c1cc(F)ccc1Cl)N1CCC2(CC1)N(c1ccccc1)C(=O)CS2(=O)=O,.,.,.,.,.,25.8%
CN1CCN/C1=C(/C(Cl)=C(Cl)Cl)[N+](=O)[O-],-19.2,11.6µM*,-2.7%,-1.8%,23.1µM*,-13.1%
COc1ccc2cc(CCNC(=O)c3ccc4c(c3)OCO4)c(=O)[nH]c2c1,-11.4,?,-5.0%,-7.0%,?,-10.6%
O=C(/C=C/c1ccccc1)c1ccccn1,-12.5,23.1µM*,?,?,16.4µM*,0.0%
O=C(CC1CCN(C(=O)Nc2ccccc2)C1)NC1CC1 (stereo not drawn),.,.,.,.,.,4.9%
C=CCNC(=S)/N=c1/ccccn1CCC,33.1,?,-1.0%,-1.1%,23.1µM*,0.0%
COc1ccc(C(=O)NC2CCCc3ccccc32)c(OC)c1OC (stereo not drawn),13.1,18.4µM*,?,?,20.6µM*,-8.5%
COc1cc(C(=O)Nc2ccccc2C(=O)Nc2ccccn2)cc(OC)c1OC,29.6,4.61µM*,-1.0%,1.7%,3.26µM*,?
COc1ccc(NC(=O)c2cc(C3CCCCN3S(=O)(=O)c3cccs3)on2)c(C)c1 (stereo not drawn),10.2,?,-11.7%,-1.6%,23.1µM*,-5.5%
Cc1ccccc1-c1nn2c(COc3ccc(F)cc3)nnc2s1,.,.,.,.,.,5.7%
CCOc1ccc(N(CC(=O)NC2CCCCC2)C(=O)CCC(=O)Nc2nccs2)cc1,-18.4,-2.6%,5.5%,1.6%,0.3%,10.0%
O=C1c2ccccc2C(c2nnnn2-c2ccc3c(c2)OCCO3)N1Cc1ccc2c(c1)OCO2 (stereo not drawn),0.0,18.4µM*,-1.0%,-2.1%,16.4µM*,-2.4%
CCn1cnc2c1c(=O)n(CC(=O)NCC(c1ccccc1)N(C)C)c(=O)n2Cc1ccccc1 (stereo not drawn),.,.,.,.,.,20.1%
Cc1ccccc1C(=O)N(Cc1nc2ccccc2c(=O)[nH]1)C1CCCC1,-2.9,?,?,?,?,-2.2%
CCN(CC)C(=O)CSc1nc(C)cc(C)c1C#N,9.3,3.7%,16.0%,20.9%,?,2.4%
O=C1NC2(CCN(C(=O)NC3CCCC3)CC2)Oc2ccccc21,.,.,.,.,.,9.6%
c1coc(-c2cc3nc(NCc4ccc5c(c4)OCO5)ccn3n2)c1,-12.0,?,-12.0%,-4.7%,-17.9%,31.6µM*
Cc1ccc(C2Cn3nnc(C(=O)N4CCC(C(=O)Nc5ccc(F)c(F)c5)CC4)c3CO2)cc1 (stereo not drawn),.,.,.,.,.,-9.9%
CSC(=S)NCc1cccnc1,-62.7*,2.91µM*,?,?,3.26µM*,5.9%
Cc1cccc(-c2cnc(C)nc2C2CCCN(C(=O)c3cccc(Cn4cccn4)c3)C2)c1 (stereo not drawn),.,3.26µM*,.,.,?,10.7%
CCC(C)(C)C1CCC(NC(=S)Nc2cccc(Cl)c2Cl)CC1 (stereo not drawn),.,.,.,.,.,-0.4%
CCC(=O)N/C(N)=N/c1nc(C)c2cc(OC)ccc2n1,-66.0*,13µM*,?,6.9%[9.24 µM],11.6µM*,?
O=C(NCCNCc1c[nH]c2ccccc12)c1ccc(F)cc1,.,.,.,.,.,7.94µM*
CC1CCCCN1c1ncnc(N)c1[N+](=O)[O-] (stereo not drawn),-78.3*,?,1.2%,-17.5%,?,-1.4%
CC1(C)CC(NC(=O)c2coc(=O)c(Br)c2)CC(C)(C)N1,-14.8,0.326µM*,4.9%,10.2%,0.517µM*,74.8%
SMILES,IL-1B inflam inh,TDP1 cell CPT,HT1080 IDH1KD tx,HT1080-NT tox,DT40 TDP1 no CPT,ALOX12 inh
O=Cc1ccc(OCc2ccc(Br)cc2)cc1,.,.,.,.,.,-51.0%
COc1cccc(Cn2c(=O)c3[nH]cnc3n(-c3ccccc3C)c2=O)c1,-3.3,-28.9%,-5.6%,6.0%,?,-64.6%
CCc1nc2n(n1)C1(CCCCC1)[C@@H]1CCCC[C@@H]1N2C(=O)CC(C)C,.,.,.,.,.,-2.1%
Cc1cccc2c1nc1n2[C@@H](CNC2CCC2)COC1,.,.,.,.,.,5.2%[176 µM]
O=S(=O)(c1ccccc1)c1nc(-c2cccc(Cl)c2)oc1NCc1ccccc1,.,?,.,.,25.9µM*,-23.1%
COC(=O)CNC(=O)Cc1nn(C)c(=O)c2ccccc12,.,.,.,.,.,2.1%
COC(=O)c1ccc(Nc2c([N+](=O)[O-])c(=O)oc3ccccc23)cc1,-77.9*,0.0%,-24.1%,-18.0%,?,6.4%
Cc1nc2cc(S(=O)(=O)N3CCOCC3)ccc2n1CCNC(=O)C1(C)CC1,.,.,.,.,.,8.1%
O=C(Nc1ccc(Cl)cc1)N1CCC2(C1)C(=O)N(CCc1ccccc1)c1ccccc12 (stereo not drawn),.,.,.,.,.,33.1%
CCc1nc2c(c(-c3ccc(OC)cc3)n1)CN(C(=O)c1ccccc1F)CC2,.,.,.,.,.,-5.3%[6.33 µM]
O=C(NNC(=S)Nc1ccc(F)c(Cl)c1)c1ccccc1Br,-61.7*,?,?,?,?,?
C[C@H](O)C#Cc1ccc2c(c1)O[C@@H](CN(C)Cc1ccc(-c3ccccc3)cc1)[C@H](C)CN([C@@H](C)CO)S2(=O)=O,?,2.91µM*,20.6µM*,?,3.66µM*,-0.8%
O=C(CCCCn1c(=O)c2ccccc2n(Cc2ccc(F)cc2Cl)c1=O)NCc1ccco1,-16.9,18.4µM*,?,?,14.6µM*,-22.7%
COc1cc(C(=O)C(=O)N2CCC(Cc3ccccc3)CC2)cc2ccccc12,1.5,16.4µM*,-23.5%,-17.5%,23.1µM*,-11.1%
C=CCN(CC=C)C(=S)NC(=O)c1ccc(OC)cc1,-7.9,14.6µM*,6.2%,-1.8%,5.17µM*,-16.9%
CSc1ccc(CN2CCC(n3nccc3NC(=O)CCCc3ccccc3)CC2)cc1,?,23.1µM*,?,?,?,2.8%
CCCCNc1c(CCc2ccccc2)nc2nc(C)cc(C)n12,-3.2,18.4µM*,-10.8%,-15.6%,?,-30.4%
O=S(=O)(c1ccccc1C(F)(F)F)N1CC(c2nc(Cc3ccccc3)no2)C1,.,.,.,.,.,26.3%
Cc1ccc(-c2cnc(CCC(=O)NCc3ccc(F)c(C)c3)o2)cc1,.,.,.,.,.,-1.3%
Cc1ccc(Cn2nnc3c(=O)[nH]c(C4CCCN(C(=O)Nc5ccc(F)cc5F)C4)nc32)cc1 (stereo not drawn),-9.8,?,?,?,-23.5%,?
O=C(CCCCCNc1nc(=S)[nH]c2ccccc12)NCCc1ccccc1,26.5,?,-3.9%,-4.1%,?,-30.6%

# Screening data: PubChem, National Center for Advancing Translational Sciences (NCATS)
